From PubChem BioAssay
ERb coact inh: ER-beta (human) coactivator binding inhibition | Q92731 | TR-FRET ER-beta LBD / SRC1-Cy5 peptide binding; receptor agonist-loaded with 1 µM estradiol | inhibition, % at 25.6 µM | 86,000 tested, 1.3% active | AID 633;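 active = compounds whose percent inhibition of the receptor-coactivator binding signal exceeds about 50% in the single-dose screen, limit read from the data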;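 note: 0% = receptor plus peptide wells without compound and 100% = peptide-only wells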
ERa SRC1 pot: ER-alpha (human) coactivator binding potentiation. P03372. TR-FRET ERalpha-LBD/SRC-Cy5 coactivator binding, 2 h; 100 = basal binding, no effect. coactivator binding (% of control), % at 25.6 µM. 86,000 tested, 1.3% active. AID 639; in the data active = activity above about 200%;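 note: binding measured in presence of low estradiol as agonist stimulus; 0% = peptide alone without receptor and 100% = receptor with peptide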
ERa coact inh: ER-alpha (human) coactivator binding inhibition. inhibition, % at 25.6 µM. TR-FRET ER-alpha LBD / SRC-1 peptide, estradiol-bound. 86,000 tested, 1.7% active; in the data active = inhibition above about 50%;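 note: 0% = receptor plus peptide control and 100% = peptide only without receptor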
FAK blocker: blocks human focal adhesion kinase activity | AID 727 | biochemical FAK kinase activity assay | Q05397 | 97,000 tested, 0.84% active | inhibition, %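 (tested at 7 µM)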;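 note: 0% = DMSO and 100% = reference compound high control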
Smad3 FoxH1 inh: inhibitors of human Smad3 transcription factor binding | P84022 | TR-FRET Smad3/Dy647-FoxH1 peptide binding, europium anti-His | inhibition, % at 25 µM | 88,000 tested, 0.29% active | AID 630;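 active = compounds that reduce the energy-transfer binding signal between the protein and its labelled peptide by more than half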;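 note: 0% = Smad3 plus labelled peptide maximal FRET and 100% = peptide-only background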
FAK inh conf: FAK (human) inhibition confirmed; 750 tested, 28% active; FAK kinase biochemical inhibition assay; AID 794; shares compounds with FAK blocker; inhibition, % at 7 µM
Starred values were filed as active, the others as inactive; . = not tested or not shown; [ ] = dose if it differs, or a comment. Most compounds without a hit are left out; they make up all but 3.3% or so of the library. Cut-off read from the data, not from the text of the source, unless noted: active = inhibition above about 19%; inactive = the rest.

SMILES | ERb coact inh | ERa SRC1 pot | ERa coact inh | FAK blocker | Smad3 FoxH1 inh | FAK inh conf
COc1cccc(CN2CC(O)=C(c3nc(-c4ccc(Cl)cc4)cs3)C2=N)c1 | . | . | . | 32* | . | 26*
O=C(c1ccco1)N(CCC(c1ccccc1)c1ccco1)Cc1ccco1 (stereo not given) | . | . | . | 20* | . | 4
O=c1[nH]c(Nc2ccccc2)cc2ccccc12 | 10 | 92 | 19 | 38* | 58* | 35*
CN(C)CCCSc1nc2ccccc2[nH]1 | . | . | . | . | 12 | .
Cc1ccc2nc(-c3ccc(NC(=O)CSc4ccccc4)cc3)[nH]c2c1 | . | . | . | 32* | . | 13
COc1ccc(C(=O)NC(C)(C)C)cc1S(=O)(=O)N1CCCC1 | . | . | . | 0 | . | .
Cc1occc1C(=O)NC1CCCCCC1 | 11 | 114 | 5 | 72* | -3 | 2
O=C(O)CCC(O)=C1S(=O)(=O)OCCOS1(=O)=O | . | . | . | . | 5 | .
COC(=O)C(NNc1ccccc1)(NC(=O)c1cccc(F)c1)C(F)(F)F (stereo not given) | . | . | . | 0 | . | .
COc1cc(C2Nc3ccc4ncccc4c3C3=C2C(=O)CC(C)(C)C3)cc(OC)c1O (stereo not given) | -10 | 100 | 2 | 47* | 17 | 34*
Cc1ccc2nc(NC(=O)c3ccco3)sc2c1 | -7 | 106 | -5 | 3 | 16 | .
NC(N)=N/N=C(\c1ccccc1)c1ccc(O)cc1O | . | . | . | . | -3 | .
O=C(O)c1cccc(SSc2cccc(C(=O)O)c2)c1 | . | . | . | . | 7 | .
Cn1nc(-c2ccc(Cl)cc2)nc2c(=O)n(C)c(=O)nc1-2 | -12 | 104 | -19 | 69* | 80* | 67*
CCCCN1CC(O)=C(c2nc(-c3ccc(Cl)cc3)cs2)C1=N | 38 | 256*[fluorescence artefact?] | 64*[fluorescence artefact?] | 32* | -43 | 12
Oc1cccc(Nc2ncnc3ccccc23)c1 | 13 | 101 | -3 | 23* | -2 | 7
O=C1SC(SCc2ccccc2)=N/C1=C\c1ccco1 | -13 | 103 | -13 | 2 | 8 | .
CCC1CCCCN1Cc1cc(OC)c(O)c([N+](=O)[O-])c1 (stereo not given) | . | . | . | -9 | . | .
Cc1ccc(S(=O)(=O)OCC(=O)O)cc1 | . | . | . | . | 0 | .
Cc1cc2c(C)nc(-c3ccccc3)nc2o1 | -4 | 119 | -4 | 25* | 0 | -1
O=C(C1COc2ccccc2O1)N1CCc2ccccc21 (stereo not given) | 34 | 345*[fluorescence artefact?] | 21 | 24* | 12 | 7
COC(=O)c1cc(OC)c(OC)cc1NC(=O)c1cc(-c2ccccc2)nc2ccccc12 | . | . | . | 21* | . | 8
COc1cc(S(=O)(=O)NCc2ccc3c(c2)OCO3)ccc1Cl | -1 | 111 | -3 | -1 | 3 | .
Cc1ccc(C(=O)N/N=C/c2ccc([N+](=O)[O-])s2)cc1 | 40 | 36 | 67* | 50* | 9 | 11
COCCNC(=O)c1ccc2c(=O)n(Cc3ccco3)c(SCC(=O)NC3CCCCC3)nc2c1 | 2 | 107 | 7 | 33* | 3 | 1
SMILES | ERb coact inh | ERa SRC1 pot | ERa coact inh | FAK blocker | Smad3 FoxH1 inh | FAK inh conf
CCCC(=O)Nc1ccc(C(=O)NNC(=O)COc2ccc(Br)c(C)c2)cc1 | . | . | . | 4 | . | .
CCCCc1cc(=O)oc2cc(C)c(CN3CCCC3)c(O)c12 | 16 | 69 | 46 | 21* | 11 | 1
CCCCCn1c(SCC#N)nc2cc(C(=O)NC3CCCCC3)ccc2c1=O | 37 | 164 | 40 | . | 21 | .
Cc1ccc(C(=O)COC(=O)c2ccc3c(c2)C(=O)N(c2cccc4ncccc24)C3=O)cc1C | . | . | . | 39* | . | 23*
CN1CCc2ccccc2[C@H]1Cc1ccccc1NC(=O)c1sc2ccccc2c1Cl | . | . | . | . | 32 | .
Cc1ccc(S(=O)(=O)c2c(C)cc(C)nc2Cl)c(C)c1 | . | . | . | 2 | . | .
COC(=O)Cc1ccc2c3ccccc3n(C)c2c1 | 7 | 91 | 1 | 41* | -6 | 32*
CCOC(=O)c1c(N)sc2c(NC(C)=O)cccc12 | 1 | 85 | 5 | 6 | 0 | .
Cc1ccc2c(n1)sc1c(N)ncnc12 | 5 | 131 | 45 | 49* | 11 | 18
Cc1ccc(N2C(=O)[C@@H]3[C@H](C2=O)C2c4ccccc4C=CN2[C@@H]3C(=O)c2ccco2)cc1 (stereo not given in full) | . | . | . | 32* | . | 14
C=CCn1c(SCC(=O)N2CCCC2)nc2scc(-c3cccs3)c2c1=O | . | . | . | 40* | . | 31*
COc1ccccc1-c1cc(N)n[nH]1 | -4 | 112 | -5 | 25* | 1 | 2
CCOC(=O)C(C)Oc1cccc2c(=O)n(CC(=O)Nc3cccc(OC)c3)ccc12 (stereo not given) | 2 | 113 | -5 | 4 | 1 | .
C[N+](C)(C)c1ncnc2c1ncn2[C@@H]1C[C@H](O)[C@@H](CO)O1 | . | . | . | . | 30 | .
Cc1oc(-c2ccc(Cl)cc2)nc1CN1CCCC(C(=O)NCc2ccccn2)C1 (stereo not given) | 2 | 99 | -4 | -3 | 2 | .
Cn1c(SCc2ccon2)nc2ccccc2c1=O | -1 | 113 | 7 | 23* | 8 | 6
O=c1c2ccccc2nc2n1CC/C2=C\c1ccccc1[N+](=O)[O-] | . | . | . | 3 | . | .
CCC(CC)C(=O)NCCc1ccc(OC)c(OC)c1 | 8 | 81 | 1 | -2 | -10 | .
CN1CCN(S(=O)(=O)c2ccc3ccccc3c2)CC1 | -7 | 130 | -5 | -2 | 3 | .
O=C(NNC(=O)c1cc2cc3ccccc3nc2s1)c1cccc(Cl)c1 | . | . | . | 30* | . | 5
CCN(CC)C(=O)CN(C#N)c1nc(OC)nc(N(C)C)n1 | -10 | 107 | -13 | . | 4 | .
COc1ccc2c3c(cccc13)NN=C2C | 99*[fluorescence artefact?] | -3 | 98*[fluorescence artefact?] | 84* | 32 | 15
Cc1ccc(C)c(C(=O)CSc2n[nH]c(-c3ccncc3)n2)c1 | . | . | . | 30* | . | 12
